Screening data (PubChem BioAssay)
An excerpt weighted towards active compounds, which were near 9.2% of everything screened.
NPC1 prom act = NPC1 promoter activation. Huh7 NPC1 promoter luciferase reporter, 24 h. Potency, µM (series often up to 9.22 µM), without a hit: at the top dose activation, hits mostly activators. 2.4% of 320,000 active. AID 485313; also: % of control where 0% means no effect; nearly all actives have a fitted effect of over 60% in size
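Stably transfected Huh7 (NPC1 promoter→luciferase), 1500 cells/well in Opti-MEM + 10% FBS, 2 h settle, then compound 24 h at 37 °C. Luminescence after 10 min with Amplite reagent.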
SMN2 splice up = increases expression of the SMN2 splice variant. HEK293 SMN2-luciferase splicing reporter, luminescence, 30-36 h. Potency, µM (doses to about 46.1 µM), for inactives: at the highest dose activity change, positive = activation, hits mostly activators. 2.8% of 210,000 active; also: % of control where 0% means no effect; nearly all actives have a fitted effect of over 55% in size
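HEK293 cells carry an SMN2 minigene-luciferase reporter in which exon 7 inclusion puts luciferase in frame. Cells were seeded at 2000 cells/well, attached for 10-12 hours, then exposed to compounds for 30-36 hours at 37C before ONE-Glo luminescence.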
FLuc modulator = inhibits or activates purified firefly luciferase, miR-21 counter-screen | P08659 | purified FLuc, Km substrates, luminescence inhibition | Potency, µM (titrated, usually from 57.5 µM), without a hit: at the highest dose activity change, negative = inhibition, actives largely listed as inhibitors | 6.9% of 360,000 active | AID 588342;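 also: plate controls were vehicle for no effect and reference inhibitor for full effect; nearly all actives have a fitted effect of over 55% in size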
Target sequence (P08659 whole entry, looked up): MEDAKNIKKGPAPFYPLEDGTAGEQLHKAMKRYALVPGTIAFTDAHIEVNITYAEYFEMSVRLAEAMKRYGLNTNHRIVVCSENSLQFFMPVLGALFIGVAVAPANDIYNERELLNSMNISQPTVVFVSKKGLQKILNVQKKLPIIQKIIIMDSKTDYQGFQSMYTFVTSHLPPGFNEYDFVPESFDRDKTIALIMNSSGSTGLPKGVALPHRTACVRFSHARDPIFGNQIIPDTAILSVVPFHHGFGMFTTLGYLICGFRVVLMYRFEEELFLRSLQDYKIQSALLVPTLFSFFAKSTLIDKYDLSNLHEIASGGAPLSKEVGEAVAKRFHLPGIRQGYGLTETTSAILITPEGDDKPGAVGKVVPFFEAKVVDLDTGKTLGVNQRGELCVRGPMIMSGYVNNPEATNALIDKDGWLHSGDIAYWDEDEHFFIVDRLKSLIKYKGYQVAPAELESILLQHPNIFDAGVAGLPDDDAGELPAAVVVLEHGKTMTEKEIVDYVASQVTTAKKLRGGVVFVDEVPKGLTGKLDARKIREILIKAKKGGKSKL
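Purified P. pyralis luciferase (10nM final) with 10uM D-luciferin and 10uM ATP (Km levels) in 50mM Tris acetate pH 7.5, 10mM Mg acetate, 0.01% Tween-20, 0.05% BSA; qHTS 6-point titration, ~60 µM downward; luminescence read.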
Rab9 promoter act = Rab9 promoter activation. Huh7 Rab9 promoter-luciferase reporter, luminescence, 24 h. Potency, µM (titrated, usually from 9.22 µM), for inactives: at the top dose activation, negative = inhibition, actives largely listed as activators. 2.8% of 320,000 active. AID 485297; also: % of control where 0% means no effect; nearly all actives have a fitted effect of over 60% in size
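Using Huh7 cells stably transfected with Rab9 promoter–luciferase, compounds were incubated 24 h at 37 °C, 5% CO2; luciferase luminescence was read 10 min after reagent addition.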
ELG1 repair inh = ELG1-dependent DNA repair inhibition; HEK293T ELG1-luciferase reporter, luminescence, 16 h; DNA damage induced by 5-fluorouridine; Potency, µM (series often up to 46.1 µM), for inactives: at the highest dose activity change, negative = inhibition, usual class: inhibitors; 2.3% of 330,000 active; AID 504467; also: % is scaled to controls: 0 for no effect and ±100 for the full control effect; nearly all actives have a fitted effect of over 55% in size
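In this reporter screen, reduction of luminescence relative to DMSO vehicle indicated activity. Compounds and 5-fluorouridine were added together to 2,000 cells per well, incubated for 16 hr at 37 °C, then developed with ONE-Glo.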
ELG1 genotoxic = induces genotoxicity in HEK293T cells with luciferase-tagged ELG1; AID 504466; HEK293T ELG1-luciferase reporter, luminescence, 16 h; 1.3% of 330,000 active; Potency, µM (top dose mostly 46 µM), inactives show at the top dose activity change, positive = activation, hits mostly activators; also: % of control where 0% means no effect; nearly all actives have a fitted effect of over 60% in size
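16 hr compound incubation (37 °C, 5% CO2) of HEK293T cells carrying luciferase-tagged ELG1; luciferase then measured by ONE-Glo luminescence after 30 min at RT.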
An asterisk follows results filed as active; [ ] = remark or other dose. Calls follow the shape of the dose curve; as a rule, active = well fitted curve in the direction sought with a large enough effect; inconclusive = small, poorly fitted or top-dose-only effect, or another doubt; inactive = no such curve, though single readings can be large; an effect the other way counts as inactive or inconclusive. Potency is read from the fitted curve at half-maximal effect.

For CCN(Cc1ccccc1)S(=O)(=O)c1cc(Br)cc2c1N(C(=O)C1CC1)CC2 the results were SMN2 splice up -25% and FLuc modulator 0%.
Cc1ccccc1C1=NC(c2ccc(F)cc2F)ON1 (stereo not given) was read as NPC1 prom act 1%, SMN2 splice up 35%, FLuc modulator 24µM*, Rab9 promoter act 24%, ELG1 repair inh inconclusive and ELG1 genotoxic 11µM*.
Screening CCOC(=O)c1c(C)oc2c1C(=O)c1ccccc1C2=O returned NPC1 prom act -2%, SMN2 splice up -69%, FLuc modulator -8%, Rab9 promoter act -13%, ELG1 repair inh 7.3µM* and ELG1 genotoxic -13%.
COc1ccc(CNS(=O)(=O)c2ccc(F)c(C(=O)Nc3ccccc3OC)c2)cc1 was read as NPC1 prom act 0%, SMN2 splice up -29%, FLuc modulator 0%, Rab9 promoter act -4%, ELG1 repair inh inconclusive and ELG1 genotoxic 7%.
Screening COc1ccc(NC(=O)CSc2nccn2Cc2ccccc2)c(OC)c1 returned NPC1 prom act 1%, FLuc modulator -25%, Rab9 promoter act 6%, ELG1 repair inh inconclusive and ELG1 genotoxic 7%.
For COc1cccc(CNC(=O)c2cc3oc4ccccc4c3n2C)c1OC the results were NPC1 prom act 0%, SMN2 splice up 16µM*, FLuc modulator inconclusive, Rab9 promoter act 7%, ELG1 repair inh inconclusive and ELG1 genotoxic 7%.
`O=C(O)/C=C/c1cccc(OCc2ccccc2)c1` gave NPC1 prom act 7%, SMN2 splice up -7%, FLuc modulator 13µM*, Rab9 promoter act 20%, ELG1 repair inh inconclusive and ELG1 genotoxic 5%.
For COc1ccc(-c2cc(C(=O)Nc3ccccc3N3CCOCC3)c3ccccc3n2)cc1OC the results were NPC1 prom act -7%, SMN2 splice up -58%, FLuc modulator inconclusive, Rab9 promoter act 2%, ELG1 repair inh 12µM* and ELG1 genotoxic -18%.
For O=C(COc1ccc2c3c(c(=O)oc2c1)CCC3)Nc1ccccn1 the results were NPC1 prom act 0.4µM*, FLuc modulator 0.27µM*, Rab9 promoter act 5µM*, ELG1 repair inh inconclusive and ELG1 genotoxic 1.6µM*.
For COc1cccc(-c2nc3ccccc3s2)c1 the results were NPC1 prom act 13%, SMN2 splice up inconclusive, FLuc modulator 0.85µM*, Rab9 promoter act inconclusive, ELG1 repair inh inconclusive and ELG1 genotoxic 2.1µM*.
`CCn1c(=NC(=O)c2ccco2)sc2cccc(F)c21` gave NPC1 prom act 5%, SMN2 splice up 16µM*, FLuc modulator 17µM*, Rab9 promoter act 10%, ELG1 repair inh inconclusive and ELG1 genotoxic 15µM*.
For Cc1cccc(-c2nnc(SCC(=O)Nc3ncccn3)n2C)c1 the results were NPC1 prom act 0%, SMN2 splice up 1%, FLuc modulator -2%, Rab9 promoter act 0%, ELG1 repair inh -2% and ELG1 genotoxic -1%.
COC(=O)/N=C(/Cc1ccc(OC)cc1)c1ccc(OC)cc1 was read as NPC1 prom act 18%, FLuc modulator 0.76µM*, Rab9 promoter act 17%, ELG1 repair inh inconclusive and ELG1 genotoxic 8%.
O=C(Nc1ncc(Cc2ccccc2Cl)s1)C1CCCO1 (stereo not given) was read as NPC1 prom act 3.5µM*, SMN2 splice up 13µM*, FLuc modulator 9.5µM*, Rab9 promoter act 1.4µM*, ELG1 repair inh inconclusive and ELG1 genotoxic inconclusive.
O=C(NCCC1=CCCCC1)c1ccc(F)cc1 was read as NPC1 prom act 0.4µM*, SMN2 splice up 7.1µM*, FLuc modulator 2.1µM*, Rab9 promoter act 0.45µM*, ELG1 repair inh inconclusive and ELG1 genotoxic inconclusive.
`Cc1ccc(-c2nc(C3CCN(S(=O)(=O)c4ccc(C(C)(C)C)cc4)CC3)no2)cc1` gave NPC1 prom act 0%, SMN2 splice up -5%, FLuc modulator -6%, Rab9 promoter act -9%, ELG1 repair inh 3% and ELG1 genotoxic -9%.
For Cc1ccc(C(=O)Nc2cccc(-c3cnc4ccccc4n3)c2)cc1 the results were NPC1 prom act 1%, SMN2 splice up -4%, FLuc modulator inconclusive, Rab9 promoter act 1%, ELG1 repair inh 4% and ELG1 genotoxic 2%.
`Cc1ccc(C(=O)NCCNC(=O)COc2ccc(Cl)cc2)cn1` gave NPC1 prom act 0%, FLuc modulator -1%, Rab9 promoter act -1%, ELG1 repair inh -4% and ELG1 genotoxic -1%.
O=C(CC1CCCCC1)Nc1nc2ccccc2s1 was read as NPC1 prom act 1.8µM*, SMN2 splice up 11µM*, FLuc modulator inconclusive, Rab9 promoter act 1.6µM*, ELG1 repair inh inconclusive and ELG1 genotoxic inconclusive.
`CCC/C=C(\CCC)C(NS(=O)(=O)c1ccc(C(F)(F)F)cc1)c1ccc(-c2ccccc2)cc1` (stereo not given) gave SMN2 splice up -5%.
For CCOC(=O)CCCNC(=O)COC(=O)c1ccc(O)cc1 the results were NPC1 prom act -5%, SMN2 splice up -2%, FLuc modulator 9%, Rab9 promoter act -1%, ELG1 repair inh 9% and ELG1 genotoxic 1%.
For CN(C)c1c(F)cc(-c2nn[nH]n2)cc1F the results were NPC1 prom act 1%, FLuc modulator 15µM*, Rab9 promoter act 4%, ELG1 repair inh inconclusive and ELG1 genotoxic 15%.
`CCOC(=O)c1c(C)[nH]c(C)c1S(=O)(=O)N1CCN(c2ccc(Cl)cc2)CC1` gave FLuc modulator 4%.
CC(C)Sc1nc2sc(-c3ccccc3)cc2c(=O)n1N was read as NPC1 prom act 10%, SMN2 splice up 2%, FLuc modulator -8%, Rab9 promoter act 7%, ELG1 repair inh 18% and ELG1 genotoxic 2%.
For Cc1ccc(C=C2C(=O)c3ccccc3C2=O)o1 the results were NPC1 prom act 2%, SMN2 splice up -8%[1.84 µM], FLuc modulator 0.48µM*, Rab9 promoter act 1%, ELG1 repair inh inconclusive and ELG1 genotoxic 8%.
O=C(c1ccco1)N1CCC2(CC1)CCN(c1ccccc1)CC2 was read as SMN2 splice up -24%.
For O=C(COc1ccc(Br)cc1Br)NC(=O)NC1CCCC1 the results were NPC1 prom act 3.5µM*, SMN2 splice up 14µM*, FLuc modulator 9.5µM*, Rab9 promoter act 3.5µM*, ELG1 repair inh inconclusive and ELG1 genotoxic inconclusive.
CCOc1ccc(NC(=O)Nc2cc(C(C)C)c(O)cc2C)cc1 was read as NPC1 prom act 1%, FLuc modulator -10%, Rab9 promoter act -5%, ELG1 repair inh inconclusive and ELG1 genotoxic -5%.
